Experimental data: PubChem BioAssay (NCI)
This is part of a sample that, as a whole, favours compounds with a hit. Of some 83,000 tested, about 20% had one in any assay.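 Growth was measured after 48 h exposure to one concentration of compound in 96-well plates. Values under 10 count as active.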 Values without a mark were called inactive. Active and inactive are the calls of the source.

What was measured:
Test in all cases: NCI-60 one-dose screen, 48 h (100 = growth as untreated, 0 = no growth, -100 = all killed)
NCI-H23 lung = conditions: 10 µM unless noted
NCI-H322M lung = conditions: 10 µM unless noted
HOP-62 NSCLC = conditions: 10 µM unless noted
NCI-H460 lung = conditions: 10 µM unless noted
NCI-H522 lung = conditions: 10 µM
A549/ATCC NSCLC = conditions: 10 µM unless noted
786-0 renal = conditions: 10 µM unless noted
COLO 205 colon = conditions: 10 µM unless noted
HOP-92 NSCLC = conditions: 10 µM unless noted

Structure (SMILES)	growth (NCI-H23 lung)	growth (NCI-H322M lung)	growth (HOP-62 NSCLC)	growth (NCI-H460 lung)	growth (NCI-H522 lung)	growth (A549/ATCC NSCLC)	growth (786-0 renal)	growth (COLO 205 colon)	growth (HOP-92 NSCLC)
Cc1ccc(C2SCC(=O)N2NC(=O)c2[nH]c3ccc(F)cc3c2-c2ccccc2)cc1 (stereo not drawn)	86.6%	111%	109%	92.2%	67.8%	74.1%	105%	104%	
COc1cc(-c2nc(SC(C)C)nc(Nc3ccccc3C)c2C#N)cc(OC)c1OC	105%	106%	104%	107%		101%	108%	117%	110%
c1ccc(-c2n(Cc3ccc4ccccc4c3)c3ccccc3[n+]2Cc2ccc3ccccc3c2)cc1	-20.9% (active)	3.63% (active)	4.19% (active)	-82.1% (active)		5.14% (active)	-94.8% (active)	-70.7% (active)	-40.4% (active)
CCOC(=O)c1c(-c2cc(OC)c(OC)c(OC)c2)csc1N	92.9%	99.4%	80%	104%	79.6%	96.9%	112%	90.7%	
CCN(CC)c1ccc(/C=C(\C#N)c2cc3ccccc3[nH]2)cc1	79.2%	88.7%	77.7%	24.4%		39.4%	80%	45.3%	97%
CC[Si](CC)(CC)OC1[C@@H](O[Si](CC)(CC)CC)[C@@H](CNC(=O)NC)O[C@H]1n1cnc2c(NC(=O)Nc3ccccc3)ncnc21 (stereo partly drawn)	51.9%	96.3%	95.9%	24.8%		68.5%	89.6%	99.1%	67.2%
Cc1cc(=O)oc2c1ccc1oc(C(=O)c3ccccc3)c(C)c12	82.1%	112%	115%	85%		93.8%	99.5%	93.5%	105%
COc1cc2nc(SCc3cc(OC)c(OC)c(OC)c3)n(-c3ccccc3OC)c(=O)c2cc1OC	79.9%	85.1%	93.2%	83.4%		88%	91.4%	118%	65.8%
CC(=O)Nc1ccc(Sc2ccc([N+](=O)[O-])o2)cc1	39.9%	98.3%	68.4%	46.9%		65.1%	50.7%	-67.3% (active)	40.2%
CCOC(=O)C1=C(C)N2C(=NC3=C(CCCC/C3=C\c3ccccc3)C2c2ccccc2)S1 (stereo not drawn)	95.5%	92%	117%	99.1%		99.1%	96.6%	117%	-2.46% (active)
Cc1ccc2nc(NC(=O)CSC(=S)N3CCN(Cc4ccccc4)CC3)sc2c1	1.13% (active)	-71.8% (active)	-59.1% (active)	-70.9% (active)		1.71% (active)	-21.1% (active)	-63.3% (active)	-55.4% (active)
O=C1C(OCCOc2ccccc2)=C(OCCOc2ccccc2)C(=O)c2ccccc21	16.3%	60.3%	56.4%	-26% (active)		17.4%	100%	102%	102%
COc1ccc(-n2c(SCc3cc(OC)c(OC)c(OC)c3)nc3ccc(C)cc3c2=O)c(OC)c1	17.8%	28%	47.4%	4.59% (active)		19%	29.6%	-4.21% (active)	22.7%
Cc1cc(=O)c2c(C)ccc(C)c2[nH]1	100%	109%	104%	111%	96.2%	93.1%	96.4%	125%	
COc1ccc(OC)c(C2C(C#N)=C(N)Oc3cc(O)ccc32)c1 (stereo not drawn)	88%	102%	97.4%	108%	80.3%	97.1%	96.7%	101%	
Nc1nc(N)c(C=Nc2ccc(Br)cc2)c(Nc2ccc(Br)cc2)n1	97.9%	72.9%	98.9%	95.9%	86.4%	77.2%	92.9%	117%	
O=C(O)c1ccccc1Oc1cc(-c2ccco2)nc(OCCBr)n1	105%	100%	101%	110%	103%	94.2%	100%	109%	
O=C1CN2CCC1C/C2=C\c1ccnc2c(Cl)cccc12 (stereo not drawn)	92.2%	102%	82%	116%	88.9%	107%	103%	98%	
O=C1NC(=S)S/C1=C\c1cccc([N+](=O)[O-])c1	89.6%	132%	114%	104%	107%	103%	91.5%	110%	

Structure (SMILES)	growth (NCI-H23 lung)	growth (NCI-H322M lung)	growth (HOP-62 NSCLC)	growth (NCI-H460 lung)	growth (NCI-H522 lung)	growth (A549/ATCC NSCLC)	growth (786-0 renal)	growth (COLO 205 colon)	growth (HOP-92 NSCLC)
O=[N+]([O-])c1cc2c(cc1Br)-c1ccccc1C2	84.7%	115%	81.4%	102%	77.6%	90.9%	88.4%	84.6%	
COC(=O)C1C2CC3c4[nH]c5cc(OC)ccc5c4CCN3CC2CC(OC2CCCCO2)C1OC (stereo not drawn)	98.9%	102%	108%	107%	93.6%	95.7%	101%	109%	
COc1ccccc1CNCCCCCCCCCCCCN1C(=O)c2ccc3c4c(ccc(c24)C1=O)C(=O)N(CCCCCCCCCCCCNCc1ccccc1OC)C3=O	-47.6% (active)	111%	54.5%	35.5%	87%	75.4%	-73.7% (active)	109%	
CN1CCC(OC2c3ccccc3CCc3ccccc32)CC1	94.6%	92.8%	93.8%	106%	96.7%	96.2%	103%	99.1%	
COc1cc(CNCCCN2C(=O)c3ccc4c5c(ccc(c35)C2=O)C(=O)N(CCCNCc2cc(OC)c(OC)c(OC)c2)C4=O)cc(OC)c1OC	-74.8% (active)	-24.2% (active)	-81.4% (active)	-75% (active)	-80.7% (active)	-84.8% (active)	-30% (active)	-92.6% (active)	
COc1cc(/C=C/C(=O)C(=Cc2ccc(F)c(F)c2)C(=O)/C=C/c2ccc(O)c(OC)c2)ccc1O	-24.6% (active)	59.4%	22.1%	1.97% (active)	-48.3% (active)	44.2%	40.8%	58.1%	
Cc1ccc(S(=O)(=O)c2ccc3[nH]c(=O)[nH]c(=O)c3c2)cc1	102%	106%	106%	114%	84.9%	80.7%	96.5%	99.3%	
COc1cc(/C=C2\C(=O)N(c3c(Cl)cccc3Cl)c3ccccc32)cc(OC)c1O	48.1%	48.2%	48.6%	-4.41% (active)	28%	16.9%	13.9%	74.8%	
O=C1c2ccccc2C(=O)c2c(Nc3ccc(CCO)cc3)ccc(O)c21	93.3%	68.5%	107%	56%	71.5%	67.5%	104%	49.1%	
O=C1/C(=C/c2ccc(Oc3ccccc3)cc2)N=C(c2ccccc2)N1CCc1cccs1	87.1%	93.6%	104%	70.1%	46.8%	91.3%	84.5%	107%	
CC1SC(c2cccc(Oc3ccccc3)c2)N(CCc2cccs2)C1=O (stereo not drawn)	-14.2% (active)	4.21% (active)	6.21% (active)	-64.2% (active)	-50.8% (active)	-9.36% (active)	-29.6% (active)	-60.1% (active)	
COC(=O)[C@@H]1CCCN1C(=O)[C@@H]1CCCN1C(=O)[C@@H](Cc1c[nH]c2ccccc12)NC(=S)Nc1cc(C(F)(F)F)cc(C(F)(F)F)c1	74.2%	75.8%	83.3%	51.6%	73.2%	56.4%	69.8%	16.8%	
Fc1ccccc1Nc1ccc2nnc(-c3ccncc3)n2n1	93.1%	104%	106%	103%	-74.5% (active)	103%	101%	106%	
NC(=O)c1nc2c([nH]c1=O)CCCC2	104%	120%	94.7%	115%	91.6%	103%	106%	101%	
COc1cccc(C2CC(=O)Nc3cc4c(cc32)OCO4)c1OC (stereo not drawn)	92.3%	88.3%	98.2%	102%	87.4%	89.8%	114%	107%	
CCCN(CCC)c1ccc(/C=C/c2ccc3cc(OCC)ccc3n2)cc1	83.8%	105%	125%	95.1%	76.8%	87.4%	91.1%	112%	
Clc1ccccc1Nc1ccc2nnc(-c3ccncc3)n2n1	101%	102%	112%	109%	-55.8% (active)	89.9%	75.7%	106%	
COc1ccc(Sc2ccc3[nH]c(=O)nc(N)c3c2)cc1	101%	96.4%	108%	106%	100%	80.3%	104%	106%	
COc1ncnc2c1ncn2C/C(Br)=C(\Br)CCl	15.1%	78.9%	15.6%	-40.7% (active)	-72.1% (active)	9.47% (active)	7.78% (active)	-82.6% (active)	

Structure (SMILES)	growth (NCI-H23 lung)	growth (NCI-H322M lung)	growth (HOP-62 NSCLC)	growth (NCI-H460 lung)	growth (NCI-H522 lung)	growth (A549/ATCC NSCLC)	growth (786-0 renal)	growth (COLO 205 colon)	growth (HOP-92 NSCLC)
Cc1c(NCC(=O)Nc2nc3ccccc3[nH]2)c(=O)n(-c2ccccc2)n1C	94.9%	105%	107%	99.6%	100%	97%	104%	110%	
O=S(=O)(Nc1ncccn1)c1ccc(Nc2ccc3nnc(-c4ccncc4)n3n2)cc1	99.6%	112%	104%	96.4%	113%	104%	103%	107%	
O=C(NCc1ccco1)C1CCN(S(=O)(=O)c2ccc(Cl)cc2)CC1	77.9%	108%	92.6%	63.1%	68.7%	74.9%	82.9%	101%	
Cc1ccc(-c2nnc(COc3ccc(-c4nnc(N)s4)cc3)o2)cc1	79.4%	95.9%	113%	93%	73.9%	105%	96.9%	92.8%	
COC(=O)[C@H]1CCCN1C(=O)[C@H]1CCCN1C(=O)[C@@H](Cc1c[nH]c2ccccc12)NC(=S)Nc1cc(C(F)(F)F)cc(C(F)(F)F)c1	69.2%	32.8%	78.6%	18.6%	85.7%	31%	62.5%	38.4%	
COc1ccc(C2SC(C)C(=O)N2CCc2cccs2)cc1OC (stereo not drawn)	76.4%	91.7%	94.5%	90.3%	66.2%	80.6%	92%	93.9%	
CN([N-]C(=O)CC(=O)[N-]N(C)C(=S)c1ccccc1)C(=S)c1ccccc1.[Cu+2]	-73.8% (active)	-95.8% (active)	-98.6% (active)	-35.4% (active)	-93.4% (active)	-54.9% (active)	-72% (active)	-83.4% (active)	
COc1cc(C(=O)N(C(C)C)C2CCCCC2)cc(OC)c1OC	101%	108%	93.3%	107%	88.3%	97.2%	121%	105%	
COc1ccc(-c2csc3c2-n2cccc2C3=O)cc1O	11.7%	17.5%	31.3%	1.57% (active)	-22.5% (active)	11.9%	1.66% (active)	72.3%	
O=C(Nc1ccccc1)Oc1cccc2cccnc12	87.1%	138%	99.6%	74.8%	-4.77% (active)	93.3%	99.9%	72.1%	
CCN1C(=O)C2(Nc3ccccc3S2)c2cc(C)ccc21 (stereo not drawn)	111%	96.2%	89.7%	109%	86.8%	95.7%	113%	97%	
Clc1cccc(Cl)c1Nc1ccc2nnc(-c3ccncc3)n2n1	95.8%	88.5%	103%	106%	-74.4% (active)	104%	104%	110%	
O=C1/C(=C/c2ccc(Cl)cc2)N=C(c2ccccc2)N1CCc1cccs1	61.4%	82.2%	108%	23.3%	23%	30.6%	50.9%	100%	
COc1cccc(Nc2nc(NCCO)c3ccccc3n2)c1	85.8%	86.4%	93.1%		70.8%	68.3%	86%	108%	
COc1ccc(C2OCC(C)(C)CO2)cc1OC	98.3%	151%	117%	108%	117%	100%	110%	113%	
COC(=O)c1c2c(c(C)[n+]([O-])c1C)C(=O)C=C(NCc1ccc(F)cc1)C2=O	-46.2% (active)	-6.43% (active)	-6.11% (active)		-15.1% (active)	-22.7% (active)	5.86% (active)		-41.1% (active)
c1ccc(-c2nc(N3CCOCC3)c3c4c(sc3n2)CCCCCC4)nc1	62.1%	73%	70.3%	33.6%		28.9%	87.1%	68.5%	
O=C1NC(=O)C2(CCCC2C(=O)O)N1 (stereo not drawn)	98.3%	117%	111%			105%	94.9%	109%	
